In PubChem BioAssay AID588342 (National Center for Advancing Translational Sciences (NCATS), 2011):
Out of some 360,000 compounds screened, about 25,000 (6.9%) were called active. Another 9% or so got no clear call; they are omitted. Calls come from the whole dose curve; as a rule, active = well fitted inhibition curve with a large enough effect; inconclusive = small, poorly fitted or top-dose-only effect; inactive = flat fitted curve, though single readings scatter. Many of the other results were omitted from the sample, so actives are more common in it than they were.

biological target: Luciferin 4-monooxygenase (Photinus pyralis) (UniProt P08659); assay: qHTS profiling assay for firefly luciferase inhibitor/activator using purifed enzyme and Km concentrations of substrates (counterscreen for miR-21 project); details: purified FLuc, luminescence inhibition; series mostly up to 57.5 µM; activity change, negative = inhibition: at the top concentration; note: nearly all actives have a fitted effect of over 55% in size;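 for activity change, negative = inhibition: plate controls were vehicle for no effect and reference inhibitor for full effect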
In short: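 Purified P. pyralis luciferase, 10 nM final, with Km-level 10 uM D-luciferin and 10 uM ATP in 50 mM Tris acetate pH 7.5, 10 mM Mg acetate, 0.01% Tween-20, 0.05% BSA; 6-point qHTS titration about 60 µM downward; luminescence read.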
Potency is the fitted concentration of half-maximal effect.

Chain of Luciferin 4-monooxygenase (Photinus pyralis) (P08659 whole entry, looked up): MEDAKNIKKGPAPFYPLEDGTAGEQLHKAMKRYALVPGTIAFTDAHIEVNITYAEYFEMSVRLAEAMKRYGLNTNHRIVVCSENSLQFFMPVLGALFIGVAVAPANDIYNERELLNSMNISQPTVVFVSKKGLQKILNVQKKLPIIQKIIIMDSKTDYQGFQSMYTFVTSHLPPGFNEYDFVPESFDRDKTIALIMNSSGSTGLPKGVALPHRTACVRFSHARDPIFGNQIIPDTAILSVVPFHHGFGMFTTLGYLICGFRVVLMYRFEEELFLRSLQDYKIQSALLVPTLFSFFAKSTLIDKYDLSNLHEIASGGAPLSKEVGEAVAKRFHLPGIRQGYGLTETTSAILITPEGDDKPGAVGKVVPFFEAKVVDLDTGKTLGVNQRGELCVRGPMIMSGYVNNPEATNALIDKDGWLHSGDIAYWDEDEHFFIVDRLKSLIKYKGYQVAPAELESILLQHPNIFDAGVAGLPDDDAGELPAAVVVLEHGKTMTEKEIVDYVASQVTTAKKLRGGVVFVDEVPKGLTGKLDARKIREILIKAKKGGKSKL

SMILES | activity change, negative = inhibition | Potency
COC(=O)C1=C(C(=O)c2ccc(C)cc2)C(c2ccccc2)n2nnnc2N1 (configuration not stated) | -5.96% (inactive) | 
COc1ccc(-c2nn(-c3ccccc3)cc2/C=C2/SC(=S)N(CCCC(=O)O)C2=O)c(C)c1 | -4.65% (inactive) | 
COc1ccc2cc(CNc3ccc(OC)c(OC)c3)c(=O)n(CC(=O)Nc3ccccc3F)c2c1 | 5.48% (inactive) | 
CC(C)c1ccc(Nc2nnc(SCC(=O)c3nnc(-c4ccccc4)o3)s2)cc1 |  | 10.7 µM (active)
COc1ccc(C2=NN(C(=O)c3cccnc3)C(c3ccccc3)C2)cc1 (configuration not stated) | -10.9% (inactive) | 
Cc1ccc(C(=O)Nc2c(C(=O)NC(C)(C)C)oc3ccccc23)cc1 | 2.44% (inactive) | 
COc1cccc(C(=O)NCC(=O)OCc2cc(=O)n3ccsc3n2)c1 | -3.98% (inactive) | 
O=C(N/N=C/c1ccc(OC(=O)c2ccccc2Cl)cc1)c1ccc(O)cc1 | -2.37% (inactive) | 
N#C/C(=C1/CCCN1)c1ccccn1 | 0.552% (inactive) | 
Nc1ccn(CC(=O)N2CCN(c3ccccn3)CC2)c(=O)n1 | -1.29% (inactive) | 
CCCCN1Cc2c(nc3cc(-c4ccccc4)[nH]n3c2=O)C1=O |  | 19 µM (active)
Cc1ccc(C)c(OCC(=O)N2CCN(C(=O)c3ccco3)CC2)c1 | -0.911% (inactive) | 
O=C(CCC(=O)N1CC2CCCN2c2ccccc21)NCc1ccccc1Cl (configuration not stated) | -11.2% (inactive) | 
OC1CCCN(c2ncnc3c2nnn3Cc2c(F)cccc2Cl)C1 (configuration not stated) | -13.1% (inactive) | 
Cn1nccc1NC(=O)CC(CC(=O)O)c1ccccc1 (configuration not stated) | -0.627% (inactive) | 
CN(c1cccc(NC(=O)Nc2ccc(Cl)cc2)c1)S(C)(=O)=O |  | 2.39 µM (active)
COc1ccc(NC(=O)CCc2nnc3n(CC(C)C)c(=O)c4ccccc4n23)cc1OC | 1.45% (inactive) | 
O=C(CSc1ccc(-c2ccccc2)nn1)NCC1CCCO1 (configuration not stated) | -9.68% (inactive) | 
O=C(c1ccccc1)N1N=C(c2ccccc2O)CC1c1ccc(Br)cc1 (configuration not stated) | -0.906% (inactive) | 
CC(=O)O[C@H]1c2ccccc2-c2ccccc2[C@@H]1OC(C)=O | 0.976% (inactive) | 
O=C(NCc1cccnc1)c1nc(-c2cccs2)no1 | 3.45% (inactive) | 
COc1cc(C(=O)NCCc2csc3nc(-c4ccccc4C)nn23)cc(OC)c1OC | -6.88% (inactive) | 
CC(=O)c1ccc(N2CCN(C(=O)CCc3ccccc3)CC2)cc1 | -8.99% (inactive) | 
CC1CCCCN1Cc1c(O)ccc2c(=O)c(-c3cccc(Cl)c3)c(C(F)(F)F)oc12 (configuration not stated) | -3.84% (inactive) | 
CCOc1ccc(/C=C(\C#N)c2nc3ccccc3c(=O)[nH]2)cc1OC | -4.72% (inactive) | 
CCc1ccc(NC(=O)c2cnc3c(-c4ccccc4)c(C)nn3c2C)cc1 | -4.43% (inactive) | 

SMILES | activity change, negative = inhibition | Potency
COc1ccc(C(=O)Nc2ccc(-n3nncc3-c3ccccc3)cc2)cc1OC | -9.43% (inactive) | 
Cc1oc(C)c(C(=O)NCCCC(=O)O)c1C(=O)NCCCC(=O)O | -0.349% (inactive) | 
O=C(Nc1ccc(C2CC2(Cl)Cl)cc1)c1cccc([N+](=O)[O-])c1 (configuration not stated) |  | 12 µM (active)
CCOc1ccc(C2C(=O)N(C3CCCCC3)CC(=O)N2CCC2=CCCCC2)cc1OC (configuration not stated) | 0.188% (inactive) | 
O=C(CN1CCN(c2ccc(O)cc2)CC1)Nc1ccc(-c2ccccc2)cc1 | 2.93% (inactive) | 
CCCCn1cc(S(=O)(=O)c2ccc(OCC)cc2)c(=O)c2cc(OC)c(OC)cc21 | 0.657% (inactive) | 
COc1ccc2[nH]cc(/C=C(/C#N)S(=O)(=O)c3ccccc3)c2c1 | -2.16% (inactive) | 
NS(=O)(=O)c1ccc(NS(=O)(=O)/C=C/c2ccccc2)cc1 | 14.2% (inactive) | 
O=C(Nc1ccccc1)O/N=C1/CCCc2occc21 |  | 16.9 µM (active)
CC(=O)Nc1ccc(S(=O)(=O)N2CCN(c3ccccc3)CC2)cc1 | -1.03% (inactive) | 
Cc1cccc(Nc2nc(C)nc(N)c2S(=O)(=O)c2ccccc2)c1 | -1.97% (inactive) | 
CCOC(=O)N1CCN(S(=O)(=O)c2ccc3c(c2)C(C)C(=O)N3)CC1 (configuration not stated) | 2.28% (inactive) | 
CCN(C(=O)Cn1cnc2sc(C)c(S(=O)(=O)N3CCN(c4ncccn4)CC3)c2c1=O)c1ccccc1F | 3.77% (inactive) | 
Cc1ccc(NC(=O)c2cccc(S(=O)(=O)N3CCCc4ccccc43)c2)nc1 | 0.271% (inactive) | 
O=C(CN1C(=O)CCn2nc(-c3ccccc3)cc21)NCc1ccccc1 | 2.85% (inactive) | 
Cn1c(=O)cc(OCC(=O)N2CCN(c3ccccc3)CC2)c2ccccc21 | 1.2% (inactive) | 
CN(C(=O)CSc1nnc(Nc2ccccc2)s1)C1CCS(=O)(=O)C1 (configuration not stated) |  | 16.9 µM (active)
CC(NC(=O)Nc1cccc([N+](=O)[O-])c1)c1ccc2c(c1)OCO2 (configuration not stated) | -1.01% (inactive) | 
O=[N+]([O-])c1ccc(C=Nc2ccc(Cl)cc2Cl)s1 |  | 2.13 µM (active)
CCN1CCCC1CNC(=O)c1cc2cc(OC)c(OC)cc2[nH]1 (configuration not stated) | 0.324% (inactive) | 
COc1ccc(C(=O)Nc2nncs2)c(OC)c1 |  | 8.49 µM (active)
CCOc1cccc(C(=O)Nc2cnn(Cc3ccccc3)c2)c1 | -18.7% (inactive) | 
O=C(NCCSc1ccccc1)c1ccco1 |  | 23.9 µM (active)
O=C(Nc1cccn(Cc2ccccc2Cl)c1=O)NC1CCCCC1 |  | 21.3 µM (active)
O=C(COC(=O)c1cc(=O)[nH]c2ccccc12)NCc1cccc(Cl)c1 | 2.01% (inactive) | 
O=C(COc1ccc(Cl)cc1)Nc1ccc2c(c1)OCO2 |  | 19 µM (active)

SMILES | activity change, negative = inhibition | Potency
CC1(C)Cc2c(sc(NC(=O)C(=O)N3CCOCC3)c2C#N)CO1 | 0.455% (inactive) | 
CC(C)(C)c1ccc(CN2C(=O)c3ccccc3S2(=O)=O)cc1 | -16.2% (inactive) | 
COc1cc(C(=O)Nc2ccc(OCc3cc(=O)n4cc(C)sc4n3)cc2)cc(OC)c1OC | -2.09% (inactive) | 
CC(O)c1nc2ccccc2n1Cc1ccc([N+](=O)[O-])cc1 (configuration not stated) | -2.35% (inactive) | 
Cc1cccc(-c2nc(SCc3ccc(Br)cc3)n3[nH]c(=O)cc3n2)c1 | -4.19% (inactive) | 
COC(=O)C1=C(C)NC(=O)/C1=C/c1ccc(CNS(=O)(=O)c2ccc(C)cc2)o1 | 2.37% (inactive) | 
O=c1c2ccccc2n(Cc2cccc(Cl)c2)c(=O)n1Cc1ccccc1 | -7.92% (inactive) | 
COc1cc(/C=N\NC(=O)C2C(=O)NCC2c2ccccc2)cc(OC)c1O (configuration not stated) | 5.59% (inactive) | 
CC(=O)c1sc(NC(=O)c2ccc(C)cc2)nc1C |  | 1.9 µM (active)
Cc1cccc(C(=O)Nc2ccc(-c3nc4ncccc4o3)cc2C)c1 | -1.32% (inactive) | 
COc1cc2sc(C)nc2cc1C | -2.95% (inactive) | 
O=C(Nc1cccnc1)c1cc([N+](=O)[O-])ccc1Cl | -0.936% (inactive) | 
Cc1oc2c(c1C(=O)Nc1ccc(F)c(F)c1)C1=NCCN1C=N2 | 0.154% (inactive) | 
CC(C)Sc1ncnc2c1cnn2-c1ccccc1 |  | 1.51 µM (active)
Cc1sc2ncnc(SCC(=O)Nc3ccc(CN4CCCC4)cc3)c2c1C | 4.55% (inactive) | 
Cc1ccc(CN2CCCOCCS2(=O)=O)cc1 | -0.0995% (inactive) | 
Cc1[nH]c(=O)c(C(=O)/C=C/c2ccccc2)c2c1CCCC2 | 1.36% (inactive) | 
COc1ccc(N2CCN(c3nc(-c4ccccc4F)nc4ccccc34)CC2)cc1 | 6.38% (inactive) | 
COc1ccc(C(=O)NCCSc2ccccc2C)cc1 |  | 3.79 µM (active)
COc1ccc(C(=O)C[n+]2ccc(N)c(C)c2C)cc1 | -11.6% (inactive) | 
Cc1nc(-c2ccccc2)sc1-c1nnc(C2CC2)o1 |  | 15.1 µM (active)
COCCNC(=O)c1ccc2c(c1)N=C(C)c1cc(C)ccc1S2 | -5.31% (inactive) | 
CN(Cc1ccccc1)C(=O)COc1ccccc1 |  | 9.53 µM (active)
N#Cc1ccc(CN2CCN(CC(=O)Nc3ccccc3C(=O)NC3CC3)CC2)cc1 | 0.877% (inactive) | 
CC[C@H](C)C(=O)N[C@H]1CCCN1C(=O)/C=C/c1ccccc1 | 4.5% (inactive) | 
O=C(NCC(=O)N(c1ccccc1)C(C(=O)NCC1CCCO1)c1ccccc1)c1cccs1 (configuration not stated) | 1.75% (inactive) | 

SMILES | activity change, negative = inhibition | Potency
Cn1c(SCc2nc3ccccc3s2)nnc1-c1ccc2c(c1)OCO2 | -1.94% (inactive) | 
Cc1c(C(=O)Nc2cccc(Cl)c2)cn2c(nc3ccccc32)c1C#N | 0.605% (inactive) | 
COc1ccc(/C=N/NC(=O)c2ccc(Cl)cc2)cc1COC(C)=O | -13.1% (inactive) | 
CN(c1ccccc1)S(=O)(=O)c1cccc(NC(=O)Cc2c(F)cccc2Cl)c1 | -5.92% (inactive) | 
CC1(C)O[C@@H]2[C@H](O1)[C@@H](COS(=O)(=O)O)O[C@H]2n1cnc2c(=O)[nH]cnc21 | -0.661% (inactive) | 
COc1ccccc1/C=C/c1nc(C#N)c(NC(C)c2ccccc2)o1 (configuration not stated) | -10.4% (inactive) | 
CCc1nc2c(cnn2-c2ccc(C)cc2)c(=O)n1-c1ccc(C)cc1 | 2.3% (inactive) | 
Cc1cc(C)c2nc(NC(=O)C3CCCO3)sc2c1 (configuration not stated) |  | 3.79 µM (active)
O=C(CN1CCc2cc3c(cc2C1)OCCCO3)Nc1ccccc1 | -8.71% (inactive) | 
CSc1ccccc1OCc1cc(C(=O)N(C)CCc2c(C)n[nH]c2C)no1 | -1.04% (inactive) | 
NS(=O)(=O)c1ccc(-c2ccc(/C=C3\SC(=O)NC3=O)o2)cc1 |  | 13.5 µM (active)
Cc1ccc(-c2nc3ccccc3[nH]2)cc1N |  | 2.39 µM (active)
CCOC(=O)c1cnc2c(C)cc(C)cc2c1Nc1ccc(N2CCOCC2)cc1 | -12.7% (inactive) | 
Cc1ccc(COc2ccc(/C=N/NC(=O)CN3CCCCC3)cc2)cc1 | -13.2% (inactive) | 
Cc1ccc(C(=O)Nc2ccccc2F)cc1S(=O)(=O)N1CCOCC1 | -1.59% (inactive) | 
CC(C)c1ccc(Nc2ncccc2C#N)cc1 |  | 15.1 µM (active)
Cc1nc(/N=C(\N)NC(=O)NC2CCCCC2)nc2ccccc12 |  | 16.9 µM (active)
O=C1CN(C(=O)Nc2ccccc2C(F)(F)F)C(c2ccccc2)c2c(sc3c2CCCC3)N1 (configuration not stated) | -7.07% (inactive) | 
CNC(=O)C(NC(=O)c1ccccc1)=C(C)C | -0.136% (inactive) | 
COc1ccc(OC)c(NC(=O)c2ccc3c(c2)CCN3S(C)(=O)=O)c1 | -2.22% (inactive) | 
O=C(c1ccc(Cn2cc([N+](=O)[O-])cn2)o1)N1CCCC1 | 14.7% (inactive) | 
COc1ccc(CN2CCc3nc(Nc4ccccc4)ncc3C2)c(OC)c1OC | 2.56% (inactive) | 
COc1ccc(OC)c(-c2csc(-c3c(N)c(C(=O)c4ccccc4)n4ccccc34)n2)c1 | 0.147% (inactive) | 
COc1ccc(C(=O)/C=C/c2ccc(-c3ccccc3)cc2)cc1CSCC(=O)O | 0.374% (inactive) | 
